Results on seven compounds are retold here after PubChem BioAssay (NCI).

SMILES strings stand for the structures. The panel holds about 83,000 compounds, 20% with a hit somewhere; the sample as a whole holds those more often.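 Cell lines were cultured in 96-well plates, exposed to a single compound concentration, and assessed for percent growth 48 hours later.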 A number with no mark means an inactive call. Calls of active or inactive are those of the source. The calls were made as follows: active = growth percent below 10; inactive = the rest.

Holding throughout (experiment): NCI-60 one-dose screen, 48 h (100 = growth as untreated, 0 = no growth, -100 = all killed)
Details in all cases: 10 µM unless noted

In test [1] the test system is NCI-H23 lung.
The subject of test [2] is NCI-H226 lung.
For test [3], the system named is NCI-H322M lung.
For test [4], the system named is HOP-62 NSCLC.
Test [5] deals with NCI-H460 lung.
The test system of test [6] is HOP-92 NSCLC.
The test system of test [7] is NCI-H522 lung.
Test [8] concerns A549/ATCC NSCLC.
In test [9] the test system is 786-0 renal.
Test [10] relates to COLO 205 colon.
The test system of test [11] is DU-145 prostate.
Test [12] relates to K-562 leukemia.
For test [13], the system named is MALME-3M melanoma.
Test [14] has as its system MDA-MB-231 breast.
In test [15] the test system is RXF 393 renal.
The test system of test [16] is SF-268 CNS.
Test [17] deals with SF-295 CNS.
Test [18] deals with SF-539 CNS.
For test [19], the system named is UACC-257 melanoma.
In test [20] the test system is M14 melanoma.

As for `c1csc(-c2c3ccc(=[N+]4CCCCC4)cc-3oc3cc(N4CCCCC4)ccc23)c1`, the growth in test [1] is -71.3% (active); in [2], -81.7% (active); in test [3] it was -78.5% (active); in test [4], -60.6% (active); in test [5], -57.3% (active); in test [6] it was -64.7% (active). Moreover, the growth was -70% (active) in [7]; -56.2% (active) in test [8]; -92.5% (active) in test [9]; -61.5% (active) in [10]; -96.6% (active) in test [11]; -29.5% (active) in test [12]. The growth in test [13] is -58.8% (active); in test [14], -50.9% (active); in test [15], -97% (active); in [16], -88.8% (active); in test [17], -53.7% (active); in [18], -91.3% (active). Moreover, the growth was -69.8% (active) in test [19] and -87.8% (active) in [20].

Consider `COC(=O)[C@H](CSC)N(C)C(=O)[C@@H]1CSSC[C@@H](NC(=O)c2nc3ccccc3cc2O)C(=O)NCC(=O)N1C`, for which the growth is 84.9% in test [1]; 87.5% in [2]; 100% in test [3]; 82.2% in test [4]; 59.1% in test [5]; 132% in test [6]. Further, the growth was 45.9% in test [7]; 59.4% in [8]; 111% in [9]; 16% in test [10]; 77.6% in [11]; 48.8% in test [12]. For the same compound, the growth in [13] was 96.7%; in test [14], 81.3%; in test [15], 101%; in test [16], 79.2%; in [17], 114%; in test [18], 87.2%. Also, the growth in test [19] was 76.1%; in test [20], 46.2%.

In the case of `O=C1N=c2cc3c(cc2=C/C1=C/c1sc(=S)n(CCc2ccc(O)cc2)c1O)OCCO3`, the growth in test [1] is 71.2%; in test [2], 93.5%; in [3] it was 95.9%; in test [4] it was 97%; in [5], 83.8%; in test [6] it was 56.7%. Moreover, the growth in test [7] was 37.3%; in [8], 99.1%; in [9], 80.5%; in [10] it was 75.6%; in test [11], 80.6%; in [12], 6.11% (active). In addition, the growth in test [13] is 36.7%; in test [14], 24.8%; in test [15], 92.9%; in test [16], 91.7%; in test [17] it was 101%; in [18], 95.8%. Besides, the growth in test [19] is 90.3%; in test [20], 27.8%.

For the compound `Cc1ccc(S(=O)(=O)Oc2cc(OS(=O)(=O)c3ccc(C)cc3)cc(OS(=O)(=O)c3ccc(C)cc3)c2)cc1`, the growth is 98.9% in test [1]; 101% in test [2]; 140% in test [3]; 101% in test [4]; 100% in test [5]; 72.1% in test [6]. Moreover, the growth was 80.8% in test [7]; 97.5% in [8]; 101% in test [9]; 114% in test [10]; 108% in test [11]; 94.4% in test [12]. Besides, the growth is 133% in test [13]; 92.2% in [14]; 99.6% in [15]; 99% in test [16]; 86.9% in test [17]; 95% in test [18]. Besides, the results for the growth in test [19] and in test [20] were 104% and 108%, respectively.

As to `CCSC1=NC2C(N(CC)C(=O)N2CC)N1/N=C/C=C/c1ccccc1[N+](=O)[O-]` (stereo not given), the growth in test [1] is 21.9%; in test [2] it was 47.1%; in test [3] it was 31.2%; in test [4], 33.7%; in test [5], 1.33% (active); in test [6], 19.8%. Moreover, the growth is -1.31% (active) in [7]; 19% in test [8]; 19% in [9]; 3.83% (active) in test [10]; 5.79% (active) in test [11]; 10.4% in test [12]. Moreover, the growth in [13] was 36.2%; in test [14], -1.7% (active); in [15], 41.5%; in test [16] it was 45.2%; in test [17], 8.87% (active); in [18], -26.3% (active). In addition, the growth in [19] was 61.1%; in test [20] it was 6.53% (active).

`Cc1cc(N2CCCC2)nc(NCc2cc(Nc3ccnc4cc(Cl)ccc34)ccc2F)n1`: the growth is -27.8% (active) in test [1]; 24.8% in test [2]; -27.6% (active) in test [3]; -69.2% (active) in test [4]; -71.5% (active) in test [5]; -14% (active) in test [6]. Also, the growth in test [7] was -50.3% (active); in test [8], -13.1% (active); in [9] it was -92.7% (active); in test [10], -82.2% (active); in test [11], -65.9% (active); in test [12], -31.9% (active). Besides, the growth was -66.9% (active) in test [13]; -69.8% (active) in test [14]; -64.9% (active) in test [15]; -56.2% (active) in test [16]; -87.5% (active) in test [17]; -70.4% (active) in [18]. For the same compound, the growth in test [19] is -64% (active); in test [20], -80.3% (active).

As to `C[n+]1cc2cc(C(N)=O)[nH]c3c(=N)c(Cl)c(N)c1c23`, the growth in test [1] was 56.6%; in test [2], 57.1%; in test [3] it was 80.5%; in [4], 37.9%; in test [5] it was 23.8%; in test [6], 80%. For the same compound, the growth in test [7] was 35.2%; in [8], 26.3%; in test [9], 49.1%; in [10], 44.1%; in [11], 69.7%; in test [12], 53%. For the same compound, the growth in test [13] is 99.1%; in [14], 53.7%; in test [15], 73.8%; in test [16] it was 64.8%; in [17], 74.1%; in [18], 90.6%. Also, the results for the growth in test [19] and in [20] were 45.5% and 59.9%, respectively.
